# Results from the supplement of paper PMC8728848.
# Shown is part of a subset that was picked to be rich in the strongest signals.
# Legend:
# Test in all cases: glycan array binding signal (z-score within array); higher = stronger binding
# Settings in all cases: glycan notation: IUPAC condensed, linker removed
# [1] = molecular target: Fuc(a1-2)Gal(b1-3)[Fuc(a1-4)]GlcNAc(b1-2)Man(a1-3)[Fuc(a1-2)Gal(b1-3)[Fuc(a1-4)]GlcNAc(b1-2)Man(a1-6)]Man(b1-4)GlcNAc(b1-4)[Fuc(a1-6)]GlcNAc(b1-4)[Fuc(a1-6)]GlcNAc
# How it was run: (§1)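 The Consortium for Functional Glycomics database supplied 3228 glycan arrays, of which those lacking an available protein sequence were dropped. The binding signal, a within-array Z-score, was averaged across arrays of the same protein sequence and across linkers. Negative scores can be read as non-binding.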
# [2] = molecular target: Fuc(a1-2)Gal(b1-4)GlcNAc(b1-2)Man
# How it was run: as §1
# [3] = molecular target: Fuc(a1-2)Gal(b1-4)GlcNAc(b1-2)[Fuc(a1-2)Gal(b1-4)GlcNAc(b1-4)]Man(a1-3)[Fuc(a1-2)Gal(b1-4)GlcNAc(b1-2)Man(a1-6)]Man(b1-4)GlcNAc(b1-4)GlcNAc
# How it was run: as §1
# [4] = molecular target: Fuc(a1-2)Gal(b1-4)[Fuc(a1-3)]GlcNAc
# How it was run: as §1
# [5] = molecular target: Fuc(a1-2)Gal(b1-4)[Fuc(a1-3)]GlcNAc(b1-3)Gal(b1-4)[Fuc(a1-3)]GlcNAc(b1-3)Gal(b1-4)[Fuc(a1-3)]GlcNAc
# How it was run: as §1
# [6] = molecular target: Fuc(a1-2)[Gal(a1-3)]Gal(b1-4)GlcNAc(b1-2)Man
# How it was run: as §1
# [7] = molecular target: Fuc(a1-2)[GalNAc(a1-3)]Gal(b1-4)GlcNAc(b1-6)GalNAc
# How it was run: as §1
# [8] = molecular target: Fuc(a1-3)[Gal(b1-4)]Glc6S
# How it was run: as §1
# [9] = molecular target: Fuc(a1-3)[Gal(b1-4)]GlcNAc(b1-6)[Gal(b1-3)GlcNAc(b1-3)]Gal(b1-4)Glc
# How it was run: as §1
# Gal(a1-3)Gal(b1-3)GlcNAc = molecular target: Gal(a1-3)Gal(b1-3)GlcNAc
# How it was run: as §1
# Gal(a1-3)GalNAc = molecular target: Gal(a1-3)GalNAc
# How it was run: as §1
# [10] = molecular target: Gal(b1-3)GlcNAc(a1-3)Gal(b1-4)GlcNAc
# How it was run: as §1
# [11] = molecular target: Gal(b1-3)GlcNAc(b1-3)Gal(b1-4)GlcNAc(b1-2)[Gal(b1-3)GlcNAc(b1-3)Gal(b1-4)GlcNAc(b1-6)]Man(a1-6)[Gal(b1-3)GlcNAc(b1-3)Gal(b1-4)GlcNAc(b1-2)Man(a1-3)]Man(b1-4)GlcNAc(b1-4)[Fuc(a1-6)]GlcNAc
# How it was run: as §1
# Gal(b1-4)Glc = molecular target: Gal(b1-4)Glc
# How it was run: as §1
# [12] = molecular target: Gal(b1-4)GlcNAc(a1-6)Gal(b1-4)GlcNAc
# How it was run: as §1
# Gal(b1-4)GlcNAc(b1-2)Man = molecular target: Gal(b1-4)GlcNAc(b1-2)Man
# How it was run: as §1
# [13] = molecular target: Gal(b1-4)GlcNAc(b1-2)[Gal(b1-4)GlcNAc(b1-4)]Man(a1-3)[Gal(b1-4)GlcNAc(b1-2)[Gal(b1-4)GlcNAc(b1-6)]Man(a1-6)]Man(b1-4)GlcNAc(b1-4)GlcNAc
# How it was run: as §1
# [14] = molecular target: Gal(b1-4)GlcNAc(b1-3)Gal(b1-4)GlcNAc(b1-2)Man(a1-3)[Gal(b1-4)GlcNAc(b1-3)Gal(b1-4)GlcNAc(b1-2)Man(a1-6)]Man(b1-4)GlcNAc(b1-4)GlcNAc
# How it was run: as §1
# [15] = molecular target: Gal(b1-4)GlcNAc(b1-3)Gal(b1-4)GlcNAc(b1-2)Man(a1-3)[Gal(b1-4)GlcNAc(b1-3)Gal(b1-4)GlcNAc(b1-2)Man(a1-6)]Man(b1-4)GlcNAc(b1-4)[Fuc(a1-6)]GlcNAc
# How it was run: as §1
# [16] = molecular target: Gal(b1-4)GlcNAc(b1-3)Gal(b1-4)GlcNAc(b1-3)Gal(b1-4)GlcNAc(b1-3)Gal(b1-4)GlcNAc(b1-2)Man(a1-3)[Gal(b1-4)GlcNAc(b1-3)Gal(b1-4)GlcNAc(b1-3)Gal(b1-4)GlcNAc(b1-3)Gal(b1-4)GlcNAc(b1-2)Man(a1-6)]Man(b1-4)GlcNAc(b1-4)[Fuc(a1-6)]GlcNAc
# How it was run: as §1
# [17] = molecular target: Gal(b1-4)GlcNAc(b1-3)Gal(b1-4)GlcNAc(b1-3)Gal(b1-4)GlcNAc(b1-3)Gal(b1-4)GlcNAc(b1-3)Gal(b1-4)GlcNAc(b1-2)Man(a1-3)[Gal(b1-4)GlcNAc(b1-3)Gal(b1-4)GlcNAc(b1-3)Gal(b1-4)GlcNAc(b1-3)Gal(b1-4)GlcNAc(b1-3)Gal(b1-4)GlcNAc(b1-2)Man(a1-6)]Man(b1-4)GlcNAc(b1-4)GlcNAc
# How it was run: as §1
# [18] = molecular target: Gal(b1-4)GlcNAc(b1-3)Gal(b1-4)GlcNAc(b1-3)Gal(b1-4)GlcNAc(b1-3)Gal(b1-4)GlcNAc(b1-3)Gal(b1-4)GlcNAc(b1-2)[Gal(b1-4)GlcNAc(b1-3)Gal(b1-4)GlcNAc(b1-3)Gal(b1-4)GlcNAc(b1-3)Gal(b1-4)GlcNAc(b1-3)Gal(b1-4)GlcNAc(b1-6)]Man(a1-6)[Gal(b1-4)GlcNAc(b1-3)Gal(b1-4)GlcNAc(b1-3)Gal(b1-4)GlcNAc(b1-3)Gal(b1-4)GlcNAc(b1-3)Gal(b1-4)GlcNAc(b1-2)Man(a1-3)]Man(b1-4)GlcNAc(b1-4)[Fuc(a1-6)]GlcNAc
# How it was run: as §1
# [19] = molecular target: Gal(b1-4)GlcNAc(b1-3)Gal(b1-4)GlcNAc(b1-3)Gal(b1-4)GlcNAc(b1-3)Gal(b1-4)GlcNAc(b1-3)Gal(b1-4)GlcNAc(b1-3)Gal(b1-4)GlcNAc(b1-2)Man(a1-3)[Gal(b1-4)GlcNAc(b1-3)Gal(b1-4)GlcNAc(b1-3)Gal(b1-4)GlcNAc(b1-3)Gal(b1-4)GlcNAc(b1-3)Gal(b1-4)GlcNAc(b1-3)Gal(b1-4)GlcNAc(b1-2)Man(a1-6)]Man(b1-4)GlcNAc(b1-4)GlcNAc
# How it was run: as §1
# Gal3S(b1-4)Glc = molecular target: Gal3S(b1-4)Glc
# How it was run: as §1
# GalNAc3S(b1-4)GlcNAc = molecular target: GalNAc3S(b1-4)GlcNAc
# How it was run: as §1
# [20] = molecular target: GalNAc3S(b1-4)[Fuc(a1-3)]GlcNAc
# How it was run: as §1
# GalNAc4S6S(b1-4)GlcNAc = molecular target: GalNAc4S6S(b1-4)GlcNAc
# How it was run: as §1
# [21] = molecular target: GlcA3S(b1-3)Gal(b1-4)GlcNAc(b1-2)Man
# How it was run: as §1
# [22] = molecular target: GlcNAc(a1-4)Gal(b1-4)GlcNAc
# How it was run: as §1
# [23] = molecular target: GlcNAc(b1-2)Man(a1-3)[GlcNAc(b1-4)][GlcNAc(b1-2)Man(a1-6)]Man(b1-4)GlcNAc(b1-4)GlcNAc
# How it was run: as §1
binder,measurement,setting,value
GS13599A-bth-520-23-520 (Bacteroides thetaiotaomicron) (protein) SEDTMDRINKDHDHTTSVASRFILADVITSTAFSNASGDINTYASSYIEYEVGVDNQLYYAEVRENEPSSSSTFNNSWNGIYSSLKNARIIIDQCGEGGRDHGNDVTRGMAEVMAAYNCALIADFFGDAPCSQAALVDEKGSPVYMTPKMDTQQEIYTQIISYLDDAIANLQKEDLADVTEQDFLYAGDADKWLKFAYGLKARYTMRLINRSSNKSADYEKVLDYVSKSFTSADDQAAFDIYDSNNINPFYGFYNSRAGFGASTSLGTKLLAYNDPRANRAFFTPIVDKKRSQVAANDPSLVPAPNGSPDQSTSKYGISAFVYAKTAPTLLMSYHELMFLKAEALCRLNRDAEDALKEAVVAGLLNAENSISIAIKELGSGLNTNSSEVITETSAGKYFDDVVKAKYAANPLQETMIQKYLAMWGASGEATETYNDFRRMKGLNENFITLTNPNNSSKFPLRYPYGNSDTAANPEVKAAYGNGDYVYSEPVWWAGGSR,glycan array binding signal (z-score),[1],0.741
same,glycan array binding signal (z-score),[2],-0.841
same,glycan array binding signal (z-score),[3],2.4
same,glycan array binding signal (z-score),[4],0.206
same,glycan array binding signal (z-score),[5],-0.474
same,glycan array binding signal (z-score),[6],-0.234
same,glycan array binding signal (z-score),[7],-1.38
same,glycan array binding signal (z-score),[8],0.474
same,glycan array binding signal (z-score),[9],-0.479
same,glycan array binding signal (z-score),Gal(a1-3)Gal(b1-3)GlcNAc,-0.349
same,glycan array binding signal (z-score),Gal(a1-3)GalNAc,-1.08
same,glycan array binding signal (z-score),[10],0.206
same,glycan array binding signal (z-score),[11],2.93
same,glycan array binding signal (z-score),Gal(b1-4)Glc,-0.435
same,glycan array binding signal (z-score),[12],-1.2
same,glycan array binding signal (z-score),Gal(b1-4)GlcNAc(b1-2)Man,2.44
same,glycan array binding signal (z-score),[13],-0.453
same,glycan array binding signal (z-score),[14],3.32
same,glycan array binding signal (z-score),[15],1.38
same,glycan array binding signal (z-score),[16],2.46
same,glycan array binding signal (z-score),[17],3.9
same,glycan array binding signal (z-score),[18],7.02
same,glycan array binding signal (z-score),[19],0.294
same,glycan array binding signal (z-score),Gal3S(b1-4)Glc,3.17
same,glycan array binding signal (z-score),GalNAc3S(b1-4)GlcNAc,0.897
same,glycan array binding signal (z-score),[20],2.41
same,glycan array binding signal (z-score),GalNAc4S6S(b1-4)GlcNAc,-1.28
same,glycan array binding signal (z-score),[21],-0.448
same,glycan array binding signal (z-score),[22],-0.237
same,glycan array binding signal (z-score),[23],2.52
